# Experimental data published in paper PMC11062922 (Nature Chemical Biology, 2023).
# Like-named read-outs stand apart in the source and are kept apart here.
# Columns and labels:
# [1] = system: ACVR1B; conditions: read-out: apparent Kd, n = 1
# [2] = system: AURKB; conditions: read-out: apparent Kd, n = 1
# [3] = compound concentrations:100 nM and 1000 nM (sheet 'Lestaurtinib' of Supplementary Table 1),run:Lestaurtinib_02339_R1,Plate:MR001
# [4] = compound concentrations:100 nM and 1000 nM (sheet 'Lestaurtinib' of Supplementary Table 1),run:Lestaurtinib_02364_R2,Plate:MR002
# [5] = compound concentrations:100 nM and 1000 nM (sheet 'Lestaurtinib' of Supplementary Table 1),run:Lestaurtinib_02364_R3,Plate:MR002
# [6] = compound concentrations:100 nM and 1000 nM (sheet 'Lestaurtinib' of Supplementary Table 1),run:Lestaurtinib_02367_R2,Plate:MR003
# [7] = compound concentrations:100 nM and 1000 nM (sheet 'Lestaurtinib' of Supplementary Table 1),run:Lestaurtinib_02381_R1,Plate:MR004
# [8] = compound concentrations:100 nM and 1000 nM (sheet 'Lestaurtinib' of Supplementary Table 1),run:Lestaurtinib_02437_R3,Plate:MR007
substance,measurement,setting,value
Lestaurtinib,potency estimated from few doses,[1]; [3],730 nM
same,potency estimated from few doses,[1]; [4],951 nM
same,potency estimated from few doses,[1]; [5],661 nM
same,potency estimated from few doses,"[1]; compound concentrations:100 nM and 1000 nM (sheet 'Lestaurtinib' of Supplementary Table 1),run:Lestaurtinib_02367_R1,Plate:MR003",671 nM
same,potency estimated from few doses,[1]; [6],684 nM
same,potency estimated from few doses,"[1]; compound concentrations:100 nM and 1000 nM (sheet 'Lestaurtinib' of Supplementary Table 1),run:Lestaurtinib_02367_R3,Plate:MR003",783 nM
same,potency estimated from few doses,[1]; [7],694 nM
same,potency estimated from few doses,"[1]; compound concentrations:100 nM and 1000 nM (sheet 'Lestaurtinib' of Supplementary Table 1),run:Lestaurtinib_02381_R3,Plate:MR004",515 nM
same,potency estimated from few doses,"[1]; compound concentrations:100 nM and 1000 nM (sheet 'Lestaurtinib' of Supplementary Table 1),run:Lestaurtinib_02422_R2,Plate:MR006",951 nM
same,potency estimated from few doses,"[1]; compound concentrations:100 nM and 1000 nM (sheet 'Lestaurtinib' of Supplementary Table 1),run:Lestaurtinib_02437_R1,Plate:MR007",592 nM
same,potency estimated from few doses,[1]; [8],740 nM
same,potency estimated from few doses,"[1]; compound concentrations:100 nM and 1000 nM (sheet 'Lestaurtinib' of Supplementary Table 1),run:Lestaurtinib_02438_R1,Plate:MR008",415 nM
same,potency estimated from few doses,"[1]; compound concentrations:100 nM and 1000 nM (sheet 'Lestaurtinib' of Supplementary Table 1),run:Lestaurtinib_02443_R2,Plate:MR009",855 nM
same,potency estimated from few doses,"[1]; compound concentrations:100 nM and 1000 nM (sheet 'Lestaurtinib' of Supplementary Table 1),run:Lestaurtinib_02443_R3,Plate:MR009",487 nM
same,potency estimated from few doses,"[1]; compound concentrations:100 nM and 1000 nM (sheet 'Lestaurtinib' of Supplementary Table 1),run:Lestaurtinib_02473_R1,Plate:MR010",479 nM
same,potency estimated from few doses,"[1]; compound concentrations:100 nM and 1000 nM (sheet 'Lestaurtinib' of Supplementary Table 1),run:Lestaurtinib_02473_R2,Plate:MR010",674 nM
same,potency estimated from few doses,"[1]; compound concentrations:100 nM and 1000 nM (sheet 'Lestaurtinib' of Supplementary Table 1),run:Lestaurtinib_02482_R1,Plate:MR011",665 nM
same,potency estimated from few doses,"[1]; compound concentrations:100 nM and 1000 nM (sheet 'Lestaurtinib' of Supplementary Table 1),run:Lestaurtinib_02487_R1,Plate:MR012",741 nM
same,potency estimated from few doses,"[1]; compound concentrations:100 nM and 1000 nM (sheet 'Lestaurtinib' of Supplementary Table 1),run:Lestaurtinib_02487_R2,Plate:MR012",754 nM
same,potency estimated from few doses,"[1]; compound concentrations:100 nM and 1000 nM (sheet 'Lestaurtinib' of Supplementary Table 1),run:Lestaurtinib_02487_R3,Plate:MR012",549 nM
same,potency estimated from few doses,"[1]; compound concentrations:100 nM and 1000 nM (sheet 'Lestaurtinib' of Supplementary Table 1),run:Lestaurtinib_02496_R2,Plate:MR013",776 nM
same,potency estimated from few doses,"[1]; compound concentrations:100 nM and 1000 nM (sheet 'Lestaurtinib' of Supplementary Table 1),run:Lestaurtinib_02496_R3,Plate:MR013",965 nM
same,potency estimated from few doses,"[1]; compound concentrations:100 nM and 1000 nM (sheet 'Lestaurtinib' of Supplementary Table 1),run:Lestaurtinib_02566_R1,Plate:MR014",386 nM
same,potency estimated from few doses,"[1]; compound concentrations:100 nM and 1000 nM (sheet 'Lestaurtinib' of Supplementary Table 1),run:Lestaurtinib_02566_R3,Plate:MR014",479 nM
same,potency estimated from few doses,"[1]; compound concentrations:100 nM and 1000 nM (sheet 'Lestaurtinib' of Supplementary Table 1),run:Lestaurtinib_02577_R3,Plate:MR016",422 nM
same,potency estimated from few doses,"[1]; compound concentrations:100 nM and 1000 nM (sheet 'Lestaurtinib' of Supplementary Table 1),run:Lestaurtinib_02584_R1,Plate:MR017",545 nM
same,potency estimated from few doses,"[1]; compound concentrations:100 nM and 1000 nM (sheet 'Lestaurtinib' of Supplementary Table 1),run:Lestaurtinib_02584_R2,Plate:MR017",970 nM
same,potency estimated from few doses,"[1]; compound concentrations:100 nM and 1000 nM (sheet 'Lestaurtinib' of Supplementary Table 1),run:Lestaurtinib_02584_R3,Plate:MR017",748 nM
same,potency estimated from few doses,"[1]; compound concentrations:100 nM and 1000 nM (sheet 'Lestaurtinib' of Supplementary Table 1),run:Lestaurtinib_02601_R1,Plate:MR018",559 nM
same,potency estimated from few doses,"[1]; compound concentrations:100 nM and 1000 nM (sheet 'Lestaurtinib' of Supplementary Table 1),run:Lestaurtinib_02601_R3,Plate:MR018",707 nM
same,potency estimated from few doses,"[1]; compound concentrations:100 nM and 1000 nM (sheet 'Lestaurtinib' of Supplementary Table 1),run:Lestaurtinib_02606_R1,Plate:MR019",628 nM
same,potency estimated from few doses,"[1]; compound concentrations:100 nM and 1000 nM (sheet 'Lestaurtinib' of Supplementary Table 1),run:Lestaurtinib_02606_R3,Plate:MR019",836 nM
same,potency estimated from few doses,"[1]; compound concentrations:100 nM and 1000 nM (sheet 'Lestaurtinib' of Supplementary Table 1),run:Lestaurtinib_02624_R1,Plate:MR020",613 nM
same,potency estimated from few doses,"[1]; compound concentrations:100 nM and 1000 nM (sheet 'Lestaurtinib' of Supplementary Table 1),run:Lestaurtinib_02624_R3,Plate:MR020",724 nM
same,potency estimated from few doses,"[1]; compound concentrations:100 nM and 1000 nM (sheet 'Lestaurtinib' of Supplementary Table 1),run:Lestaurtinib_02724_R1,Plate:MR021",624 nM
same,potency estimated from few doses,"[1]; compound concentrations:100 nM and 1000 nM (sheet 'Lestaurtinib' of Supplementary Table 1),run:Lestaurtinib_02724_R2,Plate:MR021",755 nM
same,potency estimated from few doses,"[1]; compound concentrations:100 nM and 1000 nM (sheet 'Lestaurtinib' of Supplementary Table 1),run:Lestaurtinib_02741_R3,Plate:MR023",712 nM
same,potency estimated from few doses,"[1]; compound concentrations:100 nM and 1000 nM (sheet 'Lestaurtinib' of Supplementary Table 1),run:Lestaurtinib_02748_R1,Plate:MR024",417 nM
same,potency estimated from few doses,"[1]; compound concentrations:100 nM and 1000 nM (sheet 'Lestaurtinib' of Supplementary Table 1),run:Lestaurtinib_02748_R2,Plate:MR024",745 nM
same,potency estimated from few doses,"[1]; compound concentrations:100 nM and 1000 nM (sheet 'Lestaurtinib' of Supplementary Table 1),run:Lestaurtinib_02752_R3,Plate:MR025",724 nM
same,potency estimated from few doses,"[1]; compound concentrations:100 nM and 1000 nM (sheet 'Lestaurtinib' of Supplementary Table 1),run:Lestaurtinib_02765_R1,Plate:MR026",811 nM
same,potency estimated from few doses,"[1]; compound concentrations:100 nM and 1000 nM (sheet 'Lestaurtinib' of Supplementary Table 1),run:Lestaurtinib_02765_R2,Plate:MR026",488 nM
same,potency estimated from few doses,"[1]; compound concentrations:100 nM and 1000 nM (sheet 'Lestaurtinib' of Supplementary Table 1),run:Lestaurtinib_02766_R3,Plate:MR027",495 nM
same,potency estimated from few doses,"[1]; compound concentrations:100 nM and 1000 nM (sheet 'Lestaurtinib' of Supplementary Table 1),run:Lestaurtinib_02768_R2,Plate:MR028",577 nM
same,potency estimated from few doses,"[1]; compound concentrations:100 nM and 1000 nM (sheet 'Lestaurtinib' of Supplementary Table 1),run:Lestaurtinib_02768_R3,Plate:MR028",533 nM
same,potency estimated from few doses,"[1]; compound concentrations:100 nM and 1000 nM (sheet 'Lestaurtinib' of Supplementary Table 1),run:Lestaurtinib_02795_R1,Plate:MR022",857 nM
same,potency estimated from few doses,"[1]; compound concentrations:100 nM and 1000 nM (sheet 'Lestaurtinib' of Supplementary Table 1),run:Lestaurtinib_02795_R2,Plate:MR022",563 nM
same,potency estimated from few doses,"[1]; compound concentrations:100 nM and 1000 nM (sheet 'Lestaurtinib' of Supplementary Table 1),run:Lestaurtinib_02795_R3,Plate:MR022",806 nM
same,potency estimated from few doses,"[1]; compound concentrations:100 nM and 1000 nM (sheet 'Lestaurtinib' of Supplementary Table 1),run:Lestaurtinib_02802_R1,Plate:MR029",480 nM
same,potency estimated from few doses,"[1]; compound concentrations:100 nM and 1000 nM (sheet 'Lestaurtinib' of Supplementary Table 1),run:Lestaurtinib_02802_R2,Plate:MR029",584 nM
same,potency estimated from few doses,"[1]; compound concentrations:100 nM and 1000 nM (sheet 'Lestaurtinib' of Supplementary Table 1),run:Lestaurtinib_02802_R3,Plate:MR029",656 nM
same,potency estimated from few doses,"[1]; compound concentrations:100 nM and 1000 nM (sheet 'Lestaurtinib' of Supplementary Table 1),run:Lestaurtinib_02896_R1,Plate:MR030",549 nM
same,potency estimated from few doses,"[1]; compound concentrations:100 nM and 1000 nM (sheet 'Lestaurtinib' of Supplementary Table 1),run:Lestaurtinib_02896_R3,Plate:MR030",494 nM
same,potency estimated from few doses,"[1]; compound concentrations:100 nM and 1000 nM (sheet 'Lestaurtinib' of Supplementary Table 1),run:Lestaurtinib_03172_R1,Plate:MR031",377 nM
same,potency estimated from few doses,"[1]; compound concentrations:100 nM and 1000 nM (sheet 'Lestaurtinib' of Supplementary Table 1),run:Lestaurtinib_03172_R2,Plate:MR031",568 nM
same,potency estimated from few doses,"[1]; compound concentrations:100 nM and 1000 nM (sheet 'Lestaurtinib' of Supplementary Table 1),run:Lestaurtinib_03172_R3,Plate:MR031",598 nM
same,potency estimated from few doses,"[1]; compound concentrations:100 nM and 1000 nM (sheet 'Lestaurtinib' of Supplementary Table 1),run:Lestaurtinib_03252_R2,Plate:MR032",547 nM
same,potency estimated from few doses,"[1]; compound concentrations:100 nM and 1000 nM (sheet 'Lestaurtinib' of Supplementary Table 1),run:Lestaurtinib_03260_R2,Plate:MR033",551 nM
same,potency estimated from few doses,"[1]; compound concentrations:100 nM and 1000 nM (sheet 'Lestaurtinib' of Supplementary Table 1),run:Lestaurtinib_03260_R3,Plate:MR033",778 nM
same,potency estimated from few doses,[2]; [3],261 nM
same,potency estimated from few doses,"[2]; compound concentrations:100 nM and 1000 nM (sheet 'Lestaurtinib' of Supplementary Table 1),run:Lestaurtinib_02339_R2,Plate:MR001",143 nM
same,potency estimated from few doses,"[2]; compound concentrations:100 nM and 1000 nM (sheet 'Lestaurtinib' of Supplementary Table 1),run:Lestaurtinib_02364_R1,Plate:MR002",260 nM
same,potency estimated from few doses,[2]; [4],159 nM
same,potency estimated from few doses,[2]; [5],220 nM
same,potency estimated from few doses,[2]; [6],304 nM
same,potency estimated from few doses,[2]; [7],278 nM
same,potency estimated from few doses,"[2]; compound concentrations:100 nM and 1000 nM (sheet 'Lestaurtinib' of Supplementary Table 1),run:Lestaurtinib_02381_R2,Plate:MR004",232 nM
same,potency estimated from few doses,"[2]; compound concentrations:100 nM and 1000 nM (sheet 'Lestaurtinib' of Supplementary Table 1),run:Lestaurtinib_02407_R2,Plate:MR005",132 nM
same,potency estimated from few doses,"[2]; compound concentrations:100 nM and 1000 nM (sheet 'Lestaurtinib' of Supplementary Table 1),run:Lestaurtinib_02407_R3,Plate:MR005",268 nM
same,potency estimated from few doses,"[2]; compound concentrations:100 nM and 1000 nM (sheet 'Lestaurtinib' of Supplementary Table 1),run:Lestaurtinib_02422_R1,Plate:MR006",157 nM
same,potency estimated from few doses,[2]; [8],26.5 nM
same,potency estimated from few doses,"[2]; compound concentrations:100 nM and 1000 nM (sheet 'Lestaurtinib' of Supplementary Table 1),run:Lestaurtinib_02438_R2,Plate:MR008",158 nM
